Among the test systems are NCI-H23 lung; NCI-H226 lung; NCI-H322M lung; HOP-62 NSCLC; NCI-H522 lung; A549/ATCC NSCLC; 786-0 renal; COLO 205 colon; DU-145 prostate; K-562 leukemia; MALME-3M melanoma; MDA-MB-231 breast; RXF 393 renal; SF-268 CNS; SF-295 CNS; SF-539 CNS; UACC-257 melanoma; M14 melanoma.
Common to all, as to experiment: NCI-60 one-dose screen, 48 h (100 = growth as untreated, 0 = no growth, -100 = all killed)
Conditions in all cases: 10 µM unless noted

About 83,000 compounds went through this panel and 20% of them were active in at least one assay; those are over-represented in the sample as a whole.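 The endpoint reported here, percent growth, reads 100 for growth as untreated, 0 for no net growth and -100 for all cells dead.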 A number with no mark means an inactive call. Calls of active or inactive are those of the source. The calls were made as follows: active = growth percent below 10; inactive = the rest.

For the molecule `C#C[C@]1(O)CC[C@H]2[C@@H]3CC=C4c5sc(-c6cccc(Br)c6)nc5CC[C@]4(C)[C@H]3CC[C@@]21C`, the growth in the experiment with NCI-H23 lung is 82.9%; with NCI-H226 lung, 97.9%; in the experiment on NCI-H322M lung it was 73.5%; in the experiment on HOP-62 NSCLC, 91.5%; in the experiment with NCI-H522 lung, 62.3%; in the experiment on A549/ATCC NSCLC, 81.2%. Also, the growth in the experiment with 786-0 renal was 51.9%; in the experiment with COLO 205 colon, 118%; in the experiment on DU-145 prostate, 88.6%; in the experiment on K-562 leukemia, 6.54% (active); in the experiment with MALME-3M melanoma, 100%; with MDA-MB-231 breast it was 79.9%. The growth was 37.3% with RXF 393 renal; 72.4% in the experiment with SF-268 CNS; 55.5% in the experiment with SF-295 CNS; 37.6% in the experiment with SF-539 CNS; 80.7% in the experiment on UACC-257 melanoma.

For the molecule `NC(=O)c1ccc[n+](Cc2ccccc2)c1`, the growth with NCI-H23 lung is 96.1%; in the experiment on NCI-H226 lung, 102%; with NCI-H322M lung, 104%; in the experiment on HOP-62 NSCLC it was 127%; in the experiment with NCI-H522 lung it was 99.3%; in the experiment with A549/ATCC NSCLC, 94.3%. The growth in the experiment on 786-0 renal is 109%; in the experiment on COLO 205 colon, 112%; with DU-145 prostate it was 101%; in the experiment on K-562 leukemia it was 113%; in the experiment with MALME-3M melanoma, 75.4%; in the experiment with MDA-MB-231 breast it was 105%. Also, the growth is 97.6% with RXF 393 renal; 107% in the experiment with SF-268 CNS; 109% with SF-295 CNS; 96.7% with SF-539 CNS; 95.3% in the experiment on UACC-257 melanoma; 96.3% in the experiment with M14 melanoma.

Take `CN(C)CCNC(=O)n1cc(-c2ccncc2)c(-c2cc(O)cc(Cl)c2)n1`: the growth in the experiment on NCI-H23 lung was 108%; in the experiment on NCI-H226 lung it was 102%; in the experiment on NCI-H322M lung it was 128%; in the experiment on HOP-62 NSCLC it was 98.2%; in the experiment on NCI-H522 lung it was 115%; in the experiment on A549/ATCC NSCLC it was 107%. Moreover, the growth was 81.4% in the experiment on 786-0 renal; 88.6% in the experiment on COLO 205 colon; 102% with DU-145 prostate; 74.8% in the experiment on K-562 leukemia; 6.11% (active) with MALME-3M melanoma; 88.6% in the experiment with MDA-MB-231 breast. Besides, the growth in the experiment on RXF 393 renal was 84.4%; with SF-268 CNS it was 96.8%; in the experiment on SF-295 CNS it was 117%; with SF-539 CNS it was 82.5%; in the experiment with UACC-257 melanoma, 40.6%; in the experiment with M14 melanoma, 27.6%.

`O=C(N/N=C/c1ccccc1O)c1ccncc1`: the growth is 70.9% in the experiment on NCI-H23 lung; 70.1% in the experiment on NCI-H226 lung; 51.2% with NCI-H322M lung; 43% in the experiment with HOP-62 NSCLC; -20% (active) in the experiment with NCI-H522 lung; 53.6% in the experiment with A549/ATCC NSCLC. Further, the growth is 51.1% with 786-0 renal; 27.4% in the experiment with COLO 205 colon; 58.3% in the experiment with DU-145 prostate; 64.9% in the experiment on K-562 leukemia; 73.6% in the experiment with MALME-3M melanoma; 62.8% with MDA-MB-231 breast. Moreover, the growth was 80.7% in the experiment on RXF 393 renal; 48.3% in the experiment with SF-268 CNS; 54% in the experiment on SF-295 CNS; 70.8% in the experiment with SF-539 CNS; 60.7% in the experiment on UACC-257 melanoma; 50.7% with M14 melanoma.

As for `CN(C)N1C(=O)c2c(Cl)c(Cl)c(Cl)c(Cl)c2C1=O`, the growth in the experiment with NCI-H23 lung was 96.9%; in the experiment on NCI-H226 lung, 103%; with NCI-H322M lung, 112%; in the experiment with HOP-62 NSCLC it was 108%; with NCI-H522 lung it was 94.2%; with A549/ATCC NSCLC it was 104%. Further, the growth is 103% in the experiment with 786-0 renal; 111% with COLO 205 colon; 120% with DU-145 prostate; 98.4% in the experiment on K-562 leukemia; 123% in the experiment with MALME-3M melanoma; 115% in the experiment on MDA-MB-231 breast. Besides, the growth was 112% in the experiment on RXF 393 renal; 106% in the experiment with SF-268 CNS; 123% with SF-295 CNS; 118% with SF-539 CNS; 104% in the experiment with UACC-257 melanoma; 101% in the experiment on M14 melanoma.

With `COc1ccc(/C=C(\C#N)c2cc(OC)c(OC)c(OC)c2)cc1`, the growth with NCI-H23 lung is 1.46% (active); with NCI-H226 lung, -8.11% (active); in the experiment with NCI-H322M lung it was 42.8%; with HOP-62 NSCLC it was 24.1%; with NCI-H522 lung it was 5.56% (active); in the experiment on A549/ATCC NSCLC, 20.8%. Also, the growth in the experiment on 786-0 renal was 18.2%; in the experiment with COLO 205 colon, -69.7% (active); in the experiment with DU-145 prostate, -1.75% (active); in the experiment on MALME-3M melanoma, 69.1%; with MDA-MB-231 breast, 38.4%; with RXF 393 renal it was 48.7%. Further, the growth was 27% in the experiment with SF-268 CNS; 14.1% in the experiment on SF-295 CNS; 8.76% (active) in the experiment with SF-539 CNS; 65.7% with UACC-257 melanoma; 8.3% (active) in the experiment on M14 melanoma.

For `O=C1OCC2=C1C(c1ccccc1)c1cc3c(cc1N2CCO)OCO3` (configuration not stated), the growth in the experiment on NCI-H23 lung was 42.5%; in the experiment with NCI-H226 lung it was 49%; in the experiment on NCI-H322M lung, 85.8%; in the experiment on HOP-62 NSCLC it was 40.3%; in the experiment on NCI-H522 lung, -23.7% (active); in the experiment on A549/ATCC NSCLC, 58.7%. For the same molecule, the growth is 32.1% with 786-0 renal; -8.27% (active) with COLO 205 colon; 69.4% with DU-145 prostate; 50% with MALME-3M melanoma; 52.2% in the experiment with MDA-MB-231 breast; 24.8% in the experiment with RXF 393 renal. In addition, the growth in the experiment on SF-268 CNS was 49%; in the experiment on SF-295 CNS, -12.8% (active); with SF-539 CNS, -0.802% (active); in the experiment with UACC-257 melanoma, 58.3%; with M14 melanoma it was 3.99% (active).

Consider `CCc1c(C)c2ccc(O)c(-c3cc(-c4ccccc4)c(C#N)c(=O)[nH]3)c2oc1=O`, for which the growth with NCI-H23 lung was 89%; in the experiment with NCI-H226 lung it was 83.8%; in the experiment on NCI-H322M lung it was 95%; with HOP-62 NSCLC it was 89.4%; with A549/ATCC NSCLC, 90%; in the experiment on 786-0 renal, 105%. For the same molecule, the growth is 115% with COLO 205 colon; 96.7% with DU-145 prostate; 107% in the experiment on MALME-3M melanoma; 72.6% in the experiment with MDA-MB-231 breast; 99.2% with RXF 393 renal; 108% in the experiment with SF-268 CNS. Also, the growth is 97.4% in the experiment on SF-295 CNS, 113% with SF-539 CNS, 123% with UACC-257 melanoma and 102% in the experiment with M14 melanoma.

As to `CCN(CC)c1ccc(/C=N/NC(=O)C[N+](C)(C)C)cc1`, the growth in the experiment with NCI-H23 lung is 99.4%; in the experiment on NCI-H226 lung, 98.9%; with NCI-H322M lung, 115%; in the experiment with HOP-62 NSCLC it was 99.2%; in the experiment with NCI-H522 lung it was 100%; in the experiment on A549/ATCC NSCLC, 100%. Besides, the growth was 101% with 786-0 renal; 111% in the experiment with COLO 205 colon; 113% in the experiment with DU-145 prostate; 54.3% in the experiment with K-562 leukemia; 92.6% with MALME-3M melanoma; 119% in the experiment with MDA-MB-231 breast. Further, the growth in the experiment with RXF 393 renal was 112%; in the experiment on SF-268 CNS, 110%; with SF-295 CNS, 109%; with SF-539 CNS, 110%; with UACC-257 melanoma, 104%; in the experiment on M14 melanoma, 110%.

These data come from PubChem BioAssay (NCI).
